Measured values as given in PubChem BioAssay.
The source made the active and inactive calls. Rule as the data show it, unless noted: active = inhibition above about 80%; inactive = the rest.

What was measured:
[1] = target: 6-phosphogluconate dehydrogenase, decarboxylating (Homo sapiens) (UniProt P52209); test: inhibition of human phosphogluconate dehydrogenase – biochemical, recombinant enzyme, NADPH absorbance, primary screen (AID 1159550;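 active = at least 20% inhibition of 6-phosphogluconate dehydrogenase activity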); conditions: recombinant 6PGD, NADPH absorbance 341 nm; at 10 µM; stronger effect = higher value
Chain of 6-phosphogluconate dehydrogenase, decarboxylating (Homo sapiens) (P52209 whole entry, looked up): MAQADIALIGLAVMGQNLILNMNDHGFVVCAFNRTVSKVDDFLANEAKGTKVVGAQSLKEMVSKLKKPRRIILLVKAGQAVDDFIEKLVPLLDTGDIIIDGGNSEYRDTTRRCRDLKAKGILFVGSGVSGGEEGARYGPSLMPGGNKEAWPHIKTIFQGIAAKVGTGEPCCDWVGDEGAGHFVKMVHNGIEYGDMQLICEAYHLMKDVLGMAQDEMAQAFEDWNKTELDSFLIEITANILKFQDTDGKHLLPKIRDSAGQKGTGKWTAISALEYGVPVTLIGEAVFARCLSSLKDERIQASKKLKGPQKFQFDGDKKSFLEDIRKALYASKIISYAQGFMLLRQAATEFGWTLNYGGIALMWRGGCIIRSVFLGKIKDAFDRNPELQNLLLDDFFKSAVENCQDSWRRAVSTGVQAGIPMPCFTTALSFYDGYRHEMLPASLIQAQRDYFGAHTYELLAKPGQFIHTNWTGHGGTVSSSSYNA

[2] = viability loss with induced miR-34 in A549 – imaging, A549 dox-inducible miR-34, nuclei and caspase counts, primary screen (AID 1347080;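 active = compounds whose cell count with miR-34 switched on is under 0.7 times the count with it off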); conditions: A549 miR-34 inducible, Hoechst nuclei count, 48 h
[3] = MELAS cybrid and Rieske KO viability enhancers – cell-based, MELAS cybrids, Rieske KO mouse fibroblasts, CellTiter-Glo, primary screen (AID 1508586;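 active = mean z-score across replicates of 1.96 or higher in either the MELAS or the Rieske mutant cell line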;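 also: z relative to plate mean and SD of compound and empty wells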); conditions: low glucose
[4] = growth inhibition, single agent or in combination, cell-based, chromothripsis tumors, cisplatin or BGB combos (AID 1671449); conditions: LFS_MB_P medulloblastoma cells;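 also: cells exposed for 96 hours; 0% = vehicle DMSO and 100% = killing by high DMSO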
[5] = growth inhibition, single agent and combos, cell-based, chromothripsis tumors, cisplatin or BGB combos (AID 1671450); conditions: HDN33 neuroblastoma cells, stronger effect = higher value;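 also: cells exposed to compound for four days; 0% = vehicle DMSO and 100% = cell killing by high DMSO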
[6] = growth inhibition, single agents and combos, ICB984, cell-based, cisplatin or BGB combos, synergistic combos for chromothripsis tumors (AID 1671451; call rule not given here;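 also: cells exposed for 96 hours before readout; 0% = vehicle DMSO and 100% = killing by high DMSO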); conditions: ICB984 medulloblastoma cells, drug combinations, stronger effect = higher value
[7] = growth inhibition, single agents and combos, LFS_MB_1R, cell-based, cisplatin or BGB combos, synergistic combos for chromothripsis tumors (AID 1671452); conditions: LFS_MB_1R medulloblastoma cells, stronger effect = higher value;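 also: cells exposed for 96 hours before readout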
[8] = growth inhibition, single agents and combos, HTB85, cell-based, BGB or cisplatin IC20 combos, synergistic combos for chromothripsis tumors (AID 1671453); conditions: HTB85 osteosarcoma cells, drug combinations, stronger effect = higher value;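 also: cells exposed for 96 hours before readout; 0% = vehicle DMSO and 100% = high DMSO killing control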
[9] = growth inhibition, single agents and combos, CRL2098, cell-based, BGB or cisplatin IC20 combos, synergistic combos for chromothripsis tumors (AID 1671454); conditions: CRL2098 osteosarcoma cells, drug combinations, stronger effect = higher value;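 also: cells exposed for 96 h before readout; 0% = vehicle DMSO and 100% = killing by high DMSO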
[10] = growth inhibition, single agents and combos, HD-MB03, cell-based, BGB or cisplatin IC20 combos, synergistic combos for chromothripsis tumors (AID 1671455; in the data active = inhibition above about 83%;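 also: 0% = vehicle DMSO and 100% = high DMSO as cytotoxic control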); conditions: HD-MB03 medulloblastoma cells, stronger effect = higher value
[11] = growth inhibition, single agents and combos, UWB1.289, cell-based, BGB or cisplatin combos, synergistic combos for chromothripsis tumors (AID 1671456); conditions: UWB1.289 ovarian carcinoma cells, stronger effect = higher value;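 also: cells exposed to compound for four days; 0% = vehicle DMSO and 100% = killing by high DMSO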
[12] = growth inhibition, single agents and combos, LFS_MB_2R, cell-based, cisplatin combos, synergistic combos for chromothripsis tumors (AID 1671457); conditions: LFS_MB_2R medulloblastoma cells, stronger effect = higher value;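 also: cells exposed to compound for four days before readout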
[13] = growth inhibition, MDA-MB-436, cell-based, BGB or cisplatin combos, synergistic combos for chromothripsis tumors (AID 1671458; call rule not given here;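 also: cells exposed for 96 hours; 0% = vehicle DMSO and 100% = killing by high DMSO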); conditions: MDA-MB-436 breast carcinoma growth inhibition, drug combinations, stronger effect = higher value
[14] = UWB1.289_BRCA1 ovarian cancer growth, cell-based, BGB or cisplatin combinations (AID 1671459); conditions: UWB1.289 BRCA1 ovarian carcinoma, drug combinations, stronger effect = higher value
[15] = drug combination toxicity in non-malignant astrocytes – cell-based, BGB or cisplatin IC20 combos, cytotoxicity control for chromothriptic childhood tumor combination screen (AID 1671460); conditions: Human astrocytes, viability inhibition, drug combinations, at 0.5 µM, stronger effect = higher value;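 also: cells exposed to compounds for 96 hours before viability readout; 0% = vehicle and 100% = killing control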
[16] = BT084 cell growth, single and combined drugs, ICGC_MB145, cisplatin and BGB IC40 combos (AID 1671461); conditions: BT084 medulloblastoma cells, drug combinations, stronger effect = higher value;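 also: cells exposed to drugs for 96 hours; 0% = vehicle DMSO and 100% = high DMSO full killing control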
[17] = RCMB18 cell growth, single agent and combined, cisplatin and BGB IC40 combos (AID 1671462); conditions: RCMB18 medulloblastoma cells, stronger effect = higher value;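 also: cells exposed to compound for four days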
[18] = CRL1545 cell growth, single agent and combined, cisplatin and BGB IC20 combos (AID 1671464); conditions: CRL1545 osteosarcoma cells, stronger effect = higher value;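 also: cells exposed to compound for 96 hours before readout; 0% = vehicle DMSO and 100% = high DMSO killing control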
[19] = measured here: combination with BGB IC40, at 0.05 µM
[20] = measured here: with BGB IC20 combination, at 0.5 µM
[21] = measured here: with cisplatin IC20 combination, at 0.5 µM
[22] = measured here: combination with cisplatin, at 0.5 µM
[23] = measured here: combination with cisplatin, at 5 µM

CN(N=O)C(=O)NC1C(O)OC(CO)C(O)C1O (stereo not given)
inhibition [1]: -8.43% (inactive) | fold change ([2]; stronger effect = lower value, cell number ratio, induced over uninduced): 0.895 (inactive) | fold change ([2]; measured here: relative caspase fold change +Dox/-Dox): 0.982 | cell count ([2]; measured here: total cells with miR-34 induction, stronger effect = lower value): 7750 | cell count ([2]; measured here: total cells without miR-34 induction): 8650 | z-score ([3]; MELAS cybrid survival, CellTiter-Glo 48 h, stronger effect = higher value): -0.392 (inactive) | z-score ([3]; Rieske KO mouse fibroblast survival, CellTiter-Glo 72 h): 0.645 | inhibition ([4]; at 0.5 µM, stronger effect = higher value): -5.09% (inactive) | inhibition ([4]; measured here: combination with BGB IC20, at 0.005 µM): 2.88% | inhibition ([4]; measured here: combination with BGB IC40, at 0.005 µM): -23% | inhibition [4, 19]: 9.79% | inhibition ([4]; measured here: combination with cisplatin, at 0.5 µM, stronger effect = higher value): 18.7% | inhibition ([4]; measured here: combination with cisplatin, at 5 µM, stronger effect = higher value): -15% | inhibition ([5]; BGB combo, at 5 µM): -42.3% | inhibition ([5]; at 0.5 µM): -18.9% (inactive) | inhibition ([5]; cisplatin combo, at 5 µM): -31.9% | inhibition [5, 20]: -17.4% | inhibition [5, 21]: -13.6% | inhibition ([5]; single agent, at 5 µM): -38.9% | inhibition ([6]; BGB IC20 combo, at 0.005 µM): -31.3% | inhibition ([6]; BGB IC40 combo, at 0.005 µM): -16.7% | inhibition ([6]; BGB IC40 combo, at 0.05 µM): -24.6% | inhibition ([6]; at 0.5 µM): -5.69% (inactive) | inhibition ([6]; cisplatin combo, at 0.05 µM): -31% | inhibition ([6]; cisplatin combo, at 0.5 µM): -0.064% | inhibition ([6]; cisplatin combo, at 5 µM): -5.86% | inhibition ([6]; measured here: 5 uM single agent, at 5 µM): -8.73% | inhibition ([7]; at 0.5 µM): -12.5% (inactive) | inhibition [7, 19]: 0.459% | inhibition [7, 22]: -24.7% | inhibition [7, 23]: -26.7% | inhibition ([8]; at 0.5 µM): -27.9% (inactive) | inhibition ([8]; measured here: with BGB IC20, at 0.5 µM): -20.4% | inhibition ([8]; measured here: with BGB IC20, at 5 µM): -14.4% | inhibition ([8]; measured here: with cisplatin IC20, at 0.5 µM): -29.4% | inhibition ([8]; measured here: with cisplatin IC20, at 5 µM): -17.4% | inhibition ([8]; single agent, at 5 µM): -23.4% | inhibition ([9]; at 0.5 µM): -39.9% (inactive) | inhibition ([9]; measured here: combination with BGB at IC20, at 0.5 µM): -31.6% | inhibition ([9]; measured here: combination with cisplatin at IC20, at 0.5 µM): -51.1% | inhibition ([10]; at 0.5 µM): -11.6% (inactive) | inhibition ([10]; measured here: combo with BGB at IC20, at 0.5 µM): -2.88% | inhibition ([10]; measured here: combo with cisplatin at IC20, at 0.5 µM): -22.4% | inhibition ([11]; at 0.5 µM): -9.59% (inactive) | inhibition ([11]; measured here: inhibition with BGB combination, at 0.05 µM): -0.199% | inhibition ([11]; measured here: inhibition with cisplatin combination, at 0.05 µM): -7.77% | inhibition ([12]; at 0.5 µM): -6.59% (inactive) | inhibition [12, 22]: -12.5% | inhibition [12, 23]: -15.1% | inhibition ([13]; at 0.5 µM): -6.07% (inactive) | inhibition ([13]; measured here: BGB combination, at 0.5 µM): -5.12% | inhibition ([13]; measured here: BGB combination, at 5 µM): 4.69% | inhibition ([13]; measured here: cisplatin combination, at 0.5 µM): -11.2% | inhibition ([13]; measured here: cisplatin combination, at 5 µM): 0.976% | inhibition ([14]; BGB combination, concentration series, at 5 µM): -8.48% | inhibition ([14]; at 0.5 µM): -13% (inactive) | inhibition ([14]; cisplatin combination, concentration series, at 5 µM): 0.433% | inhibition [15]: -2.34% (inactive) | inhibition ([15]; measured here: combo with BGB IC20): -2.11% | inhibition ([15]; measured here: combo with cisplatin IC20): -7.96% | inhibition ([16]; at 0.5 µM): 9.28% (inactive) | inhibition ([16]; cisplatin combination, at 0.5 µM): 2.65% | inhibition ([16]; cisplatin combination, at 5 µM): -74.8% | inhibition ([16]; measured here: BGB IC40 combination 0.05 uM, at 0.05 µM): -4.62% | inhibition ([16]; single agent, at 5 µM): 14.7% | inhibition ([17]; at 0.5 µM): 8.81% (inactive) | inhibition ([17]; cisplatin combo, at 5 µM): -9.42% | inhibition ([17]; measured here: BGB IC40 combination, at 0.05 µM): -16.3% | inhibition [17, 22]: -21.8% | inhibition ([17]; single agent, at 5 µM): -8.26% | inhibition ([18]; at 0.5 µM): 3.09% (inactive) | inhibition [18, 20]: -18.9% | inhibition [18, 21]: 12.7% | inhibition ([18]; single agent, at 0.05 µM): -1.79% | inhibition ([18]; single agent, at 5 µM): -17.1%
